Measured values taken from PubChem BioAssay (NCATS).
Inconclusive results are not listed. The source made the active and inactive calls. The call rests on the fitted dose curve; in most records, active means well fitted cell-killing curve with a large enough effect; inconclusive means small, poorly fitted or top-dose-only effect, or effect the other way; inactive means flat fitted curve, though single readings scatter. Where a SMILES comes first, the peptide text is derived from it. The star is where a group is joined. PhAc = O=C(Cc1ccccc1)*

Legend:
Experiment in all cases: Primary qHTS to identify gynecologic anti-cancer compounds using libraries of approved drugs and bioactive compounds (AID 1345084); further: nearly all actives have a fitted effect of over 55% in size
Conditions in all cases: Gynecologic cancer cell panel viability, ATPlite luminescence, 48 h; series mostly up to 57.5 µM
[1] = tested on: OV90
In short: (§1)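 48 h compound exposure at 37 C, 5% CO2; five-point qHTS. ATPlite luminescence readout of cell ATP.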

[2] = tested on: PA-1
In short: as §1

[3] = tested on: SKOV3
In short: as §1

[4] = tested on: Tov-21-G
In short: as §1

[5] = tested on: Tov112D
In short: as §1
On the % scale 0 is the no-effect control and ±100 the full control effect; potency means the concentration at half of the fitted maximal effect.

C[C@H]1CC[C@@]2(OC1)O[C@H]1CC3C4CC[C@H]5C[C@@H](O)CC[C@]5(C)C4CC(=O)[C@]3(C)[C@H]1[C@@H]2C (stereo not given in full)
inactive: Potency [1] | Potency [2] | Potency [3] | Potency [4] | Potency [5]

CC(C)=C1CC2C(CCC2(C)O)C(C)(O)CC1=O (stereo not given)
inactive: Potency [1] | Potency [2] | Potency [3] | Potency [4] | Potency [5]

C/C=C(\C)C(=O)OC[C@H]1O[C@@H](O[C@H]2[C@@H](O[C@H]3O[C@H](COC(=O)/C(C)=C/C)[C@@H](O)[C@H](O)[C@H]3O[C@@H]3O[C@H](COC(=O)/C(C)=C/C)[C@@H](O)[C@H](OC(=O)/C(C)=C/C)[C@H]3O)O[C@H](COC(=O)/C(C)=C/C)[C@@H](O)[C@@H]2O)[C@H](O)[C@@H](O)[C@@H]1O
inactive: activity change, negative = cytotoxicity [1] -7.83% [at 11.6 µM] | activity change, negative = cytotoxicity [2] 0.401% [at 11.6 µM] | activity change, negative = cytotoxicity [3] -1.49% [at 11.6 µM] | activity change, negative = cytotoxicity [4] -1.7% [at 11.6 µM] | activity change, negative = cytotoxicity [5] 6.68% [at 11.6 µM]

COc1cccc(OC)c1-c1nc(C(=O)N[C@@H](CC(C)C)C(=O)O)cn1-c1ccnc2cc(Cl)ccc12
inactive: Potency [1] | Potency [2] | Potency [3] | Potency [4] | Potency [5]

CC(=O)O[C@H]1C[C@@H](O)C(C)(C)C2C[C@@H](OC(C)=O)[C@@]3(C)C4=CCC(C(CO)CC(O)C5OC5(C)C)[C@]4(C)CCC3[C@]21C (stereo not given in full)
inactive: Potency [1] | Potency [2] | Potency [3] | Potency [4] | Potency [5]

CC(C)=CC[C@H]1O[C@]2(O)C([C@H]3CCC4[C@@]5(C)CC[C@H](O[C@@H]6O[C@H](CO)[C@H](O)[C@H](O[C@@H]7O[C@H](CO)[C@@H](O)[C@H](O)[C@H]7O)[C@H]6O[C@@H]6O[C@@H](C)[C@H](O)[C@@H](O)[C@H]6O)C(C)(C)C5CC[C@@]4(C)[C@]3(C)[C@H]2O)[C@@]1(C)O (stereo not given in full)
inactive: activity change, negative = cytotoxicity [1] -2.06% [at 11.6 µM] | activity change, negative = cytotoxicity [2] 0.425% [at 11.6 µM] | activity change, negative = cytotoxicity [3] 28% [at 11.6 µM] | activity change, negative = cytotoxicity [4] -2.04% [at 11.6 µM] | activity change, negative = cytotoxicity [5] 6.89% [at 11.6 µM]

C=Cc1cc2oc(-c3ccc(O)c(F)c3)nc2cc1O
inactive: Potency [2] | Potency [3] | Potency [4] | Potency [5]
active: Potency [1] 25.1 µM

CC(C)CC(=O)NCCn1cc(C(=O)O)c(=O)cc1C(O)c1ccccc1 (stereo not given)
inactive: Potency [1] | Potency [2] | Potency [3] | Potency [4] | Potency [5]

COc1cc(/C=C/C(=O)O)ccc1O[C@@H]1O[C@H](CO)[C@@H](O)[C@H](O)[C@H]1O[C@@H]1OC[C@](O)(CO)[C@H]1O
inactive: Potency [1] | Potency [2] | Potency [3] | Potency [4] | Potency [5]

CCOC(=O)CNC(=O)[C@@H]1CCCN1C(=O)Cc1ccccc1 (PhAc-Pro-Gly-OEt)
inactive: Potency [1] | Potency [2] | Potency [3] | Potency [4] | Potency [5]

COC(=O)C1=COC(O[C@@H]2O[C@H](CO)[C@@H](O)[C@H](O)[C@H]2O)[C@@H]2[C@@](C)(O)[C@@H](OC(=O)/C=C/c3ccccc3)C[C@]12O (stereo not given in full)
inactive: Potency [1] | Potency [2] | Potency [3] | Potency [4] | Potency [5]

CC(=O)OCC1OC(OC2COC(OC3COC(OC4C(OC5C(CO)OC(OC6CCC7(C)C(CCC8(C)C7CC=C7C9CC(C)(C)CCC9(C(=O)OC9OC(CO)C(O)C(O)C9OC9OCC(OC%10OCC(O)(CO)C%10O)C(O)C9O)C(O)CC78C)C6(C)C)C(O)C5O)OCC(O)C4O)C(O)C3O)C(O)C2O)C(OC(=O)/C=C/c2ccccc2)C(O)C1OC(C)=O (stereo not given)
inactive: activity change, negative = cytotoxicity [1] -0.455% [at 6.55 µM] | activity change, negative = cytotoxicity [2] -23.4% [at 6.55 µM] | activity change, negative = cytotoxicity [3] 14.7% [at 6.55 µM] | activity change, negative = cytotoxicity [4] -3.47% [at 6.55 µM] | activity change, negative = cytotoxicity [5] 9.27% [at 6.55 µM]

CC1CCC2C(C)(C)C(O)C(O)CC2(C)C12Cc1c(O)cc(CO)c(C=O)c1O2 (stereo not given)
inactive: Potency [1] | Potency [2] | Potency [3] | Potency [4] | Potency [5]

CCCSc1nc(NC2CC2c2ccc(F)c(F)c2)c2nnn(C3CC(OCCO)C(O)C3O)c2n1 (stereo not given)
inactive: Potency [1] | Potency [2] | Potency [3] | Potency [4] | Potency [5]

CC(C)(O)C1CCC2(C)CCCC(C)(O)C2C1 (stereo not given)
inactive: Potency [1] | Potency [2] | Potency [3] | Potency [4] | Potency [5]

Fc1ccc(-c2c3cccc(C(F)(F)F)c3nn2Cc2ccc(F)cc2Cl)cc1
inactive: Potency [1] | Potency [2] | Potency [3] | Potency [4] | Potency [5]

O=C(/C=C/c1ccc(O)cc1)O[C@H]1[C@H](OC2CCCCC2O)O[C@H](CO)[C@@H](O)[C@@H]1O (stereo not given in full)
inactive: Potency [1] | Potency [2] | Potency [3] | Potency [4] | Potency [5]

COc1ccc(S(=O)(=O)Nc2nc(-c3cccc([N+](=O)[O-])c3)cs2)cc1OC
inactive: Potency [1] | Potency [2] | Potency [3] | Potency [4] | Potency [5]
